The record followed here is PubChem BioAssay AID686970 (National Center for Advancing Translational Sciences (NCATS), 2013).

SMILES strings stand for the structures. The campaign covered roughly 360,000 compounds. About 6,000 (1.7%) were called active. About 8% were inconclusive and are not listed. Shown is part of a subset that was picked to be rich in actives. Unmarked numbers belong to inactive results. Calls follow the shape of the dose curve; as a rule, active = well fitted cell-killing curve with a large enough effect; inconclusive = small, poorly fitted or top-dose-only effect, or effect the other way; inactive = flat fitted curve, though single readings scatter.
Potency is read from the fitted curve at half-maximal effect.

The nature of this test: qHTS for induction of synthetic lethality in tumor cells producing 2HG: qHTS for the HT-1080-NT fibrosarcoma cell line.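 Also: NT is the 2HG producing partner of a matched IDH1 knockdown line; nearly all actives have a fitted effect of over 55% in size.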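 As to activity, negative = less viability: 0% = DMSO-treated cells and -100% = media-only wells without cells.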 The following applies: HT-1080-NT fibrosarcoma viability, CellTiter-Glo ATP luminescence, 48 h; series mostly up to 46.1 µM; activity, negative = less viability: at the top concentration. The essentials: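 Toxicity toward the 2HG-producing NT line was scored as %Activity, normalised to DMSO and no-cell wells, from CellTiter-Glo luminescence after 48 hours' treatment.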
For `Cc1ccccc1NC(=O)CSc1nc2ccc(Nc3nc(N4CCOCC4)nc(N4CCOCC4)n3)cc2s1`, the “activity, negative = less viability” value was -0.829%.

For `COc1nc(N=C(N)N)nc2c(C)cccc12`, the “activity, negative = less viability” value was 0.365%.

`Clc1ccc(-c2cc(-c3ccccn3)on2)c(Cl)c1`: the “activity, negative = less viability” value is -22.7%.

`O=C1NC(c2ccccc2)Oc2ccccc21` (stereo unspecified): the “activity, negative = less viability” value is 6.8%.

With `CCn1c(/C=C/c2ccc([N+](=O)[O-])o2)nc2ccccc2c1=O`, the Potency is 2.59 µM (active).

For the compound `O=C(NC(Nc1nc2ccc([N+](=O)[O-])cc2s1)(C(F)(F)F)C(F)(F)F)c1ccccc1`, the Potency was 5.17 µM (active).

For the compound `COC(=O)c1ccc2nc(-c3ccc(C)cc3)c(Cc3ccc(OC)cc3C)n2c1`, the “activity, negative = less viability” value was 2.62%.

As to `COCCCNC(=O)c1cccc2c(-c3ccc(O)c(OC)c3)coc12`, the “activity, negative = less viability” value is -6.37%.

As for `COc1ccccc1N1CCN(C(=O)c2cc(=O)c3cc(C)cc(C)c3o2)CC1`, the Potency is 0.0206 µM (active).

Take `CCN(CC)CCNc1ccc(Cl)cc1[N+](=O)[O-]`: the “activity, negative = less viability” value is -3.02%.

Regarding `COc1cccc(-c2cc3nc(NCCOc4ccccc4Cl)n(C)c(=O)c3s2)c1`, the “activity, negative = less viability” value was 3.07%.

As to `Fc1cccc(Cc2c(-c3ccc(Cl)cc3)nc3ccc(Cl)cn23)c1`, the “activity, negative = less viability” value is -1.75%.

With `CC1(C)NC(=O)N(CC(=O)Nc2ccc(-c3ccccc3)cc2)C1=O`, the “activity, negative = less viability” value is 13.6%.

`CCC(C)NC(=O)c1ccc(N2CCC3(CC2)OCCO3)c([N+](=O)[O-])c1` (stereo unspecified): the “activity, negative = less viability” value is 0.381%.

For the compound `CCCCC(=O)Nc1ccc(C(=O)Nc2cc(C(F)(F)F)ccc2Cl)cc1`, the Potency is 16.4 µM (active).

Turning to `COC(=O)Cc1ccc(OC2(C)CCN(Cc3ccc4c(c3)OCCO4)C2)cc1` (stereo unspecified), the “activity, negative = less viability” value was -12%.

As to `O=C(COC(=O)c1ccc([N+](=O)[O-])cc1Cl)NC(=O)c1ccccc1`, the “activity, negative = less viability” value is 7.05%.

With `COc1ncnc2c1ncn2CCCNCCN1CCOCC1`, the “activity, negative = less viability” value is 17.1%.

Take `COc1ccc(-c2cc3c(c4c2ccn4C)C2CCC3C2)cn1` (stereo unspecified): the “activity, negative = less viability” value was 0.812%.

`COc1ccc(CCNC(=O)Nc2ccc3c(c2)c(=O)n(C)n3C)cc1OC`: the “activity, negative = less viability” value is 18.5%.

On to `C[C@@H]1CN([C@@H](C)CO)C(=O)CCCn2nncc2CO[C@H]1CN(C)Cc1ccc(C(F)(F)F)cc1`, for which the “activity, negative = less viability” value is 17.2%.

With `COc1ccc(C(CNC(=O)c2ccc(OCc3cscn3)cc2)N2CCCC2)cc1` (stereo unspecified), the “activity, negative = less viability” value is -5.47%.

For `O=C(COc1ccc(S(=O)(=O)Nc2cccc(C(F)(F)F)c2)cc1)N1CCOCC1`, the “activity, negative = less viability” value is -3.05%.

As to `CC(C)CN1C(=O)CN(S(C)(=O)=O)CC1(C)C(=O)NCc1ccccc1` (stereo unspecified), the “activity, negative = less viability” value is 25.9%.

Consider `O=C(Nc1cccc(-c2cccc(Cl)c2)c1)C1CCN(C2CCC2)CC1`, for which the Potency is 25.9 µM (active).

With `C=C(C)COc1ccc(-c2ncncc2-c2ccc(OC)cc2)c(O)c1`, the “activity, negative = less viability” value was -5.06%.

`O=C(O)c1ccc(NC(=O)c2cn(-c3ccccc3)nc2-c2ccc(Cl)cc2)cc1`: the Potency is 9.2 µM (active).

`CCOC(=O)N1CCN(C(=O)c2ccccc2N(Cc2ccccc2)S(=O)(=O)c2ccc(OC)cc2)CC1`: the Potency was 3.26 µM (active).

`CC1CCCC(NC(=O)COC(=O)c2ccccc2C(=O)N(C)C2CCCCC2)C1C` (stereo unspecified): the “activity, negative = less viability” value is -15.3%.

For the compound `Cc1cccc(C)c1-n1nnnc1C1(C)CCC(=O)N1CCOc1ccccc1` (stereo unspecified), the “activity, negative = less viability” value is 2.56%.

`Cc1ccc(C(=O)N/C(=C/c2ccc(-c3cccc([N+](=O)[O-])c3)o2)C(=O)NCCCN(C)C)cc1`: the Potency is 14.6 µM (active).

On to `O=C(NC1CCCCC1)c1ccc(-c2ccc(Cl)cc2)o1`, for which the Potency is 18.4 µM (active).

With `CCCNC(=O)C1(C)CCN(C(=O)c2ccc(F)cc2Cl)C1` (stereo unspecified), the “activity, negative = less viability” value was 19.7%.

With `C#CCNC(=O)C[C@@H]1C[C@@]2(C(=O)OCC)CCCC=C2N(Cc2ccco2)C1=O`, the “activity, negative = less viability” value was 16.7%.

Regarding `CCc1nc2ccc(C(=O)N(C)CCN(C)C)cn2c1N(CC)CCOC`, the “activity, negative = less viability” value was 15.1%.

Consider `CCCCNC(=O)C[C@@H]1C[C@@]2(C(=O)OCC)CCC=C2N(Cc2cccc3ccccc23)C1=O`, for which the “activity, negative = less viability” value was -3.48%.

Take `Cc1nc2ccccc2nc(C)c1=NOCc1ccc(Cl)cc1Cl`: the “activity, negative = less viability” value is 3.79%.

As for `O=C(Cc1ccc([N+](=O)[O-])cc1)NCCS(=O)(=O)N1CCN(c2ccccc2)CC1`, the “activity, negative = less viability” value is -2.58%.

As to `O=c1cc(CN2CCCCCCC2)c2c(ccc3ccccc32)o1`, the “activity, negative = less viability” value was 22.8%.

With `CCCCNC(=O)c1nc(C2CCN(S(=O)(=O)c3ccc(F)c(F)c3)CC2)oc1-c1cccc(C(F)(F)F)c1`, the “activity, negative = less viability” value is 20.6%.

In the case of `COc1ccc(CCCc2nnc(SCc3nc4ccccc4c(=O)[nH]3)n2C)cc1`, the “activity, negative = less viability” value was -18%.

On to `CN(C)CCNC(=O)c1ccc(Cl)c2cc3ccccc3nc12`, for which the Potency was 20.6 µM (active).

Consider `COc1cccc(-n2c(SCC(=O)c3c[nH]c4ccccc34)nc3ccccc3c2=O)c1`, for which the “activity, negative = less viability” value is -16.3%.

For `CC(C)CN1CCC1(C)C(=O)Nc1ccc(OC(F)F)cc1` (stereo unspecified), the “activity, negative = less viability” value was 11.5%.

On to `CCOC1=C2[C@H]([C@H]3C(=O)N(c4ccccc4)C(=O)[C@H]3C1)[C@@H](c1ccccc1)N(S(=O)(=O)c1ccc(C)cc1)[C@H]2c1ccccc1`, for which the “activity, negative = less viability” value was 24.4%.

In the case of `COc1ccccc1-c1cc2nc(NCc3cccc(Cl)c3)ccn2n1`, the “activity, negative = less viability” value was -2.73%.

For `O=C(Nc1ccc(F)cc1)C(CCc1ccccc1)N1CCN(CC(=O)N2CCCC2)CC1` (stereo unspecified), the “activity, negative = less viability” value is 0.926%.

With `O=C(Nc1ccc2c(c1)OCCO2)C(C1CC1)N1CCC(Cc2ccccc2)CC1` (stereo unspecified), the “activity, negative = less viability” value is -1.64%.

On to `CC1(C(=O)NS(=O)(=O)C2CC2)CCCN(C(=O)CSc2ccccc2)C1` (stereo unspecified), for which the “activity, negative = less viability” value is 22.9%.

Turning to `COC(=O)c1ccc(C2CC(=O)Nc3cc(OC)c(OC)cc32)cc1` (stereo unspecified), the “activity, negative = less viability” value was 1.74%.

As for `O=C(NCc1ccccc1Cl)c1csc([C@@H]2O[C@H](CO)[C@@H](O)[C@H]2O)n1`, the “activity, negative = less viability” value is 6.23%.
